This is an account of results in PubChem BioAssay.

Calls of active or inactive are those of the source.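 How the source made its calls, unless noted: active means fluorescence slope higher than the sample average by over 3 SD (cut at about -0.22 in these data, passing the limit was not always enough); inactive means the rest.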

Assay [1] in a line: inhibitors of TNFa-induced NFkB p65 translocation, primary screen, imaging, HUVEC, MLSMR starter and 10KST1 sets (AID 438;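 active means inhibition above 20% together with a positive visual image hit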;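 further: compound added about 3h40 before a 20 min TNFalpha stimulation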;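 on inhibition: signal is the nuclear over cytoplasmic p65 intensity ratio per well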). As to conditions: HUVEC TNFa-induced p65 nuclear translocation; cell count: measured here: nuclei count (cytotoxicity indicator), at 2.08 µM; inhibition: at 2 µM, stronger effect = higher value, 0% TNFa-plus-vehicle, 100% no-TNFa wells.
The nature of assay [2]: inhibitors of mutant huntingtin aggregation, primary screen, imaging, exon1htt(103Q)mCFP cells, high-content imaging (AID 483;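 active means visual image review flags a hit and inhibition of aggregation exceeds 20%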;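 further: compound exposure lasted 3 days before fixation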;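 on nuclei count: percent of the per-plate median nuclei count of sample wells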). As to conditions: exon1htt(103Q)mCFP cell line, aggregate imaging, at 2 µM; inhibition of aggregation: stronger effect = higher value; nuclei count: measured here: cell count, toxicity.
The nature of assay [3]: inhibitors of E-selectin induction by TNFa, primary screen, imaging, HUVEC, immunofluorescence, MLSMR starter and 10KST1 sets (AID 487;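 active means visually confirmed hit in the image check and inhibition above 20%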;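 on inhibition: signal is fraction of cell area covered by stained E-selectin grains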;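 on nuclei count: 100% = median nuclei count of all wells on the same plate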). As to conditions: HUVEC TNFalpha-induced E-selectin immunofluorescence imaging, at 2 µM; inhibition: stronger effect = higher value; nuclei count: measured here: cell number, toxicity.
In assay [4] the target is Voltage-gated potassium channel subunit beta-2 (Rattus norvegicus) (UniProt P62483). Put plainly: KvBeta enzyme negative modulators, primary screen, biochemical, NADPH fluorescence (AID 622).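 Further: slope of raw intensity against log time taken from 70 to 1610 s.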 As to conditions: recombinant KvBeta, 4-cyanobenzaldehyde reduction, at 10 µM, stronger effect = higher value.
Sequence of Voltage-gated potassium channel subunit beta-2 (Rattus norvegicus) (P62483 whole entry, looked up): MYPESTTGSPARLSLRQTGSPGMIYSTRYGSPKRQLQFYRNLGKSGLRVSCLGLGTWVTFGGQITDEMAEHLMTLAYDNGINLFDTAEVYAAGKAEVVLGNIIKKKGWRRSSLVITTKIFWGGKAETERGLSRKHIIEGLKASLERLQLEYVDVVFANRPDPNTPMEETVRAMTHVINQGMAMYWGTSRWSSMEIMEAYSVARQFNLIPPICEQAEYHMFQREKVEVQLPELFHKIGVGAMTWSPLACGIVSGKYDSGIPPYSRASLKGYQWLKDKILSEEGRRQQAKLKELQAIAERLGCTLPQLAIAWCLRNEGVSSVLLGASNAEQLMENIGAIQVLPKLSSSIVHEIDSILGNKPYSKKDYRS
Assay [5] shares this target. As to the kind of experiment: KvBeta positive modulators, primary screen, biochemical, NADPH fluorescence (AID 623;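 active means NADPH fluorescence slope more negative than the mean of all samples by about 3 SD, 99.7% confidence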;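 further: fluorescence intensity change per second fitted from 20 to 320 s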). As to conditions: Recombinant KvBeta, NADPH fluorescence decrease slope, 10 min; at 10 µM; stronger effect = lower value.
For assay [6], the target named is Alpha-2C adrenergic receptor (Homo sapiens) (UniProt P18825). Put plainly: modulators of alpha2C/GIRK thallium flux, primary screen, cell-based, HEK293 alpha2C/GIRK1/2 (AID 624;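 active means fluorescence slope after compound addition differing from the mean of all screened samples at 99.7% confidence, in either direction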;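 further: slope of fluorescence ratio to pre-addition baseline per second over 15 to 24 s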). As to conditions: thallium flux BTC fluorescence, at 10 µM, actives lie on both sides.
Sequence of Alpha-2C adrenergic receptor (Homo sapiens) (P18825 whole entry, looked up): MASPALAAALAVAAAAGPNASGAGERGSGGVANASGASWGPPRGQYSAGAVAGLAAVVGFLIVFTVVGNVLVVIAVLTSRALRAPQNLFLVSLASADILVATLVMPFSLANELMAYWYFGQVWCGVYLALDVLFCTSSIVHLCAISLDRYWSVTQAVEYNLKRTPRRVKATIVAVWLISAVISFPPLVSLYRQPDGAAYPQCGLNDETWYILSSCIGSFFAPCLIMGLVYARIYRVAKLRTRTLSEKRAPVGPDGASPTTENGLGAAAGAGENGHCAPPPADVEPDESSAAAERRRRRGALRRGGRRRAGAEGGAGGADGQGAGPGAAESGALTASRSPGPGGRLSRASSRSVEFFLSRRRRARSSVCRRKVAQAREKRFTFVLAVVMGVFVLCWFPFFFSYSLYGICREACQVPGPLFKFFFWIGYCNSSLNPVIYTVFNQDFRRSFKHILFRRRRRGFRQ
Assay [7] is described as follows: inhibitors of Sendai virus-induced IRF3 signaling, primary screen, TLR/RLR signaling modifier project, cell-based, Sendai virus stimulus, luciferase, 10K MLSCN set (AID 602276;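 active means inhibition at or above 50% at 10 µM; inactive means inhibition below 50%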;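 further: firefly luciferase from ISG56 promoter only with Renilla not read in this screen; 0% = Sendai virus plus DMSO and 100% = medium plus DMSO without virus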). As to conditions: HEK293 RL24 IRF3 luciferase reporter, at 10 µM, stronger effect = higher value. (In general: In a reporter assay the amount or activity of a reporter protein is the signal.)
A short description of assay [8]: inhibitors of poly I:C-induced TLR3 signaling, primary screen, cell-based, poly I:C stimulus, luciferase, 10K MLSCN set (AID 602277;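 active means inhibition of the reporter signal at or above 50%; inactive means inhibition below 50%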). As to conditions: HEK293-TLR3 RL24 IRF3 luciferase reporter, at 10 µM, stronger effect = higher value.

For orientation: inhibition means the change of the read-out against control, counted positive when it falls. On to `COc1cc(OC)cc(C(=O)N2c3ccc(F)cc3CCC2C)c1` (stereo not given), for which the cell count in assay [1] turned out to be 282. Further, the inhibition was -4.7% (inactive) in assay [1], -85.9% (inactive) in assay [3], 12.9% (inactive) in assay [7] and 21.8% (inactive) in assay [8]. In addition, the inhibition of aggregation in assay [2] is 19% (inactive). The nuclei count in assay [2] was found to be 83.6%; in assay [3], 103%. For the same molecule, the fluorescence slope in assay [4] is -0.524 (inactive). Besides, the NADPH fluorescence slope in assay [5] is -4.4e-05 (inactive). Besides, in assay [6], the slope is 0.0061 (inactive).
For `Cc1cc2ccccc2c(=O)n1CC(=O)N(C)c1ccc(F)cc1`, the cell count in assay [1] came out at 629. Besides, the inhibition was -4.7% (inactive) in assay [1], -74.2% (inactive) in assay [3], 2.03% (inactive) in assay [7] and 9.91% (inactive) in assay [8]. In assay [2], the inhibition of aggregation was -4.1% (inactive). Also, the nuclei count stood at 98% in assay [2] and 103% in assay [3]. The fluorescence slope in assay [4] was -0.353 (inactive). The NADPH fluorescence slope in assay [5] is -5.6e-05 (inactive). Moreover, the slope in assay [6] is 0.00579 (inactive).
Consider `Cc1cc(C)nc(Sc2ccc3nnc(C(F)(F)C(F)(F)C(F)(F)F)n3n2)n1`, for which the cell count in assay [1] came out at 564. Moreover, the inhibition in assay [1] is -21.1% (inactive); in assay [3] it was 4.1% (inactive); in assay [7] it was -0.722% (inactive); in assay [8], 24.8% (inactive). The inhibition of aggregation in assay [2] is -9.9% (inactive). Further, the nuclei count in assay [2] came to 115%; in assay [3] it was 99.7%. Further, the fluorescence slope in assay [4] is -0.495 (inactive). The NADPH fluorescence slope in assay [5] was -3.3e-05 (inactive). In addition, the slope in assay [6] is 0.00541 (inactive).
With `c1ccc2ncc(-n3cnnn3)cc2c1`, the cell count in assay [1] is 705. Moreover, the inhibition was -4.7% (inactive) in assay [1], -118% (inactive) in assay [3], 9.03% (inactive) in assay [7] and 11.8% (inactive) in assay [8]. In addition, the inhibition of aggregation in assay [2] is 7.3% (inactive). Moreover, the nuclei count was found to be 110% in assay [2] and 117% in assay [3]. In assay [4], the fluorescence slope was -0.411 (inactive). In assay [5], the NADPH fluorescence slope was -2e-05 (inactive). The slope in assay [6] is 0.00684 (inactive).
On to `Cc1csc(NC(=O)CCn2c(=O)oc3ccccc32)n1`, for which, in assay [1], the cell count was 502. In addition, the inhibition is -20.3% (inactive) in assay [1], -6.4% (inactive) in assay [3], 4.3% (inactive) in assay [7] and -1.46% (inactive) in assay [8]. Besides, the inhibition of aggregation in assay [2] is -30.3% (inactive). The nuclei count was determined as 79.1% in assay [2] and 90.9% in assay [3]. Besides, the fluorescence slope in assay [4] is -0.323 (inactive). Further, the NADPH fluorescence slope in assay [5] is -4.9e-05 (inactive). Further, the slope in assay [6] was 0.00431 (inactive).
Turning to `CCOC(=O)N1CCN(C(=O)CSc2nnc(-c3cccc(Cl)c3)o2)CC1`, the cell count in assay [1] was 543. Besides, the inhibition is 11.7% (inactive) in assay [1], -3.2% (inactive) in assay [3], 0.178% (inactive) in assay [7] and 18.7% (inactive) in assay [8]. In addition, in assay [2], the inhibition of aggregation is -117% (inactive). In addition, the figures for the nuclei count in assay [2] and in assay [3] were 10.5% and 96%, respectively. Further, in assay [4], the fluorescence slope was -0.494 (inactive). Also, the NADPH fluorescence slope in assay [5] was -0.000158 (inactive). Moreover, the slope in assay [6] was 0.00621 (inactive).
In the case of `Cc1ccc(NC(=O)CCN2CCc3ccccc3C2)cc1`, in assay [1], the cell count came to 820. Besides, the inhibition in assay [1] is -9.6% (inactive); in assay [3], -44.8% (inactive); in assay [7], 5.12% (inactive); in assay [8], 24.7% (inactive). The inhibition of aggregation in assay [2] was -13.1% (inactive). Further, the results for the nuclei count in assay [2] and in assay [3] were 86.9% and 113%, respectively. Moreover, in assay [4], the fluorescence slope is -0.463 (inactive). Moreover, the NADPH fluorescence slope in assay [5] was -0.000317 (inactive). Moreover, in assay [6], the slope is 0.00467 (inactive).
Consider `c1cn(CC2(Cn3ccnc3)COC2)cn1`, for which, in assay [1], the cell count turned out to be 793. For the same molecule, the inhibition is -6.2% (inactive) in assay [1], -2.3% (inactive) in assay [3], 14.1% (inactive) in assay [7] and 17.6% (inactive) in assay [8]. Besides, in assay [2], the inhibition of aggregation is -13.4% (inactive). In addition, the nuclei count in assay [2] amounted to 104%; in assay [3], 105%. In addition, the fluorescence slope in assay [4] is -0.614 (inactive). Moreover, in assay [5], the NADPH fluorescence slope is -1.1e-05 (inactive). In assay [6], the slope is 0.00589 (inactive).
Consider `Cc1nn(C)c(C)c1S(=O)(=O)N1CCCC(C(=O)N2CCN(c3ccc(Cl)cc3)CC2)C1` (stereo not given), for which, in assay [1], the cell count was found to be 288. The inhibition in assay [1] is -3.9% (inactive); in assay [3], -270% (inactive); in assay [7] it was 11.1% (inactive); in assay [8], 11.6% (inactive). The inhibition of aggregation in assay [2] is -45.6% (inactive). Further, the results for the nuclei count in assay [2] and in assay [3] were 94.8% and 85.9%, respectively. The fluorescence slope in assay [4] was -0.591 (inactive). In assay [5], the NADPH fluorescence slope is -1.7e-05 (inactive). The slope in assay [6] was 0.00589 (inactive).
Consider `CC(C)C(NC(=O)c1ccco1)C(=O)NCC(c1ccco1)N1CCCCC1` (stereo not given), for which the cell count in assay [1] was found to be 379. For the same molecule, the inhibition in assay [1] was -22% (inactive); in assay [3], 0% (inactive); in assay [7], 3.26% (inactive); in assay [8], 14.7% (inactive). For the same molecule, the inhibition of aggregation in assay [2] is 6.7% (inactive). Besides, the figures for the nuclei count in assay [2] and in assay [3] were 99% and 97.7%, respectively. For the same molecule, the fluorescence slope in assay [4] was -0.588 (inactive). The NADPH fluorescence slope in assay [5] is -2.6e-05 (inactive). In assay [6], the slope was 0.00507 (inactive).
